About 2,100 (0.58%) of roughly 360,000 compounds were called active. The entries come from a sample that favours actives as a whole. Unmarked numbers belong to inactive results.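 How the source made its calls: active means inhibition above a per-plate cutoff, the mean of that plate's test compounds plus 3 SD (cut at about 27% in these data); inactive means the rest.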
Each compound was assayed against Muscarinic acetylcholine receptor M5 (Homo sapiens) (UniProt P08912) (assay: CHRM5 blockers of acetylcholine calcium response – CHO cells, Fluo-8 calcium fluorescence, primary screen (AID 624040;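 further: 0% = acetylcholine EC80 with DMSO and 100% = DMSO without agonist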)). Details: CHO-hM5 cells, ACh EC80, at 3 µM, hits give high values.
Sequence of Muscarinic acetylcholine receptor M5 (Homo sapiens) (P08912 whole entry, looked up): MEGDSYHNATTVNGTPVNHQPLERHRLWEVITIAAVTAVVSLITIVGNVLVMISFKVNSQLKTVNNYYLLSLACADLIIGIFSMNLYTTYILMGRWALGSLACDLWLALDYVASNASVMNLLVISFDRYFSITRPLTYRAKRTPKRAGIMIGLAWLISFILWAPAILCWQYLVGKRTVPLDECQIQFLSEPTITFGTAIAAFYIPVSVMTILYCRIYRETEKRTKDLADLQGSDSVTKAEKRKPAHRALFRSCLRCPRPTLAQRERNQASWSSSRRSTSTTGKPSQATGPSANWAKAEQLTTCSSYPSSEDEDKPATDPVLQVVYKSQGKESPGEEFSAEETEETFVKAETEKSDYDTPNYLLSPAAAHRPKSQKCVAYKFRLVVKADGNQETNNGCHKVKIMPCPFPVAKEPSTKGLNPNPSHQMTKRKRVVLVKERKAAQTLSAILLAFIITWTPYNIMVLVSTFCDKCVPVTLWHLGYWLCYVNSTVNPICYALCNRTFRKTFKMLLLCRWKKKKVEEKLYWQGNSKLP
In the case of `CCCCCc1c(Cc2ccccc2)ncn1CCc1ccccc1OC`, the inhibition was 30.2% (active).
For `CCCNC(=O)NCc1ccc(N2CCCC2=O)cc1`, the inhibition was -1.94%.
For `C[C@@H](CN1CCC[C@H]1CN1C(N)=NC[C@@H]1Cc1ccccc1)N1C[C@@H](Cc2ccccc2)N(CCCC2CCCC2)C1=N`, the inhibition was 28.9% (active).
With `COC(=O)[C@]12CCCCC=C1N(CCC1=CCCCC1)C(=O)[C@H](CC(=O)N1CCSCC1)C2` the inhibition was 1.29%.
For `c1ccc(C(=NNc2nc3ccccc3s2)c2ccccn2)cc1`, the inhibition was 53.7% (active).
Work on `COc1ccc(NC(=O)CN2C(=O)CSc3ccc(S(=O)(=O)N4CCC(C)CC4)cc32)cc1` yielded an inhibition of -4.66%.
`O=C(CSc1nnc(-c2c[nH]c3ccccc23)n1-c1ccc(F)cc1)NCc1ccco1` gave an inhibition of -3.75%.
Work on `Cc1csc(NC(=O)CSc2ccc(-c3ccc(F)cc3)nn2)n1` yielded an inhibition of 6.55%.
`O=C(NCCN1CCN(C(=O)c2cccc([N+](=O)[O-])c2)CC1)C(=O)NCc1ccc(Cl)cc1` was tested, and the inhibition was 10.1%.
In the case of `CC(=O)NC(c1cccs1)c1cc(Br)c2cccnc2c1O` (configuration not stated), the inhibition was -3.57%.
For `CCCC[C@@H]1CN=C(N)N1CCc1cc(C(F)(F)F)cc(C(F)(F)F)c1`, the inhibition was 32.4% (active).
Compound `O=C(COc1ccc(F)cc1Br)NCC1COc2ccccc2O1` (configuration not stated) has an inhibition of -3.52%.
Compound `O=C(O)C(c1cccs1)C1(O)CCCCC1` (configuration not stated) has an inhibition of 9.55%.
In the case of `CC[C@@H](C)[C@@H]1CN([C@@H](C)CN2CCC[C@H]2CN2C(N)=NC[C@H]2C(C)C)C(=N)N1CCc1ccc(Cl)c(Cl)c1`, the inhibition was -2.75%.
Work on `COCCn1nnnc1C(c1ccccc1Cl)N1CCN(c2ccccc2OC)CC1` (configuration not stated) yielded an inhibition of -11.5%.
`C#Cc1ccc([C@@H]2C=C(C(=O)O)O[C@H](OCCCCO)C2)cc1` gave an inhibition of 13.8%.
For `Cc1ccc(S(=O)(=O)N2CCOCC2)cc1C(=O)OC1CCCCC1=O` (configuration not stated), the inhibition was 5.95%.
`CCOc1c(OC)cccc1C(=O)NCC1(c2ccccc2)CCCC1` was tested, and the inhibition was 15.3%.
With `Cc1cc2cc(CNC(=O)c3cccs3)ccc2[nH]1` the inhibition was 97.7% (active).
For `CN1CCN(S(=O)(=O)c2cccc(C(=O)N3CCc4ccccc43)c2)CC1`, the inhibition was 5.4%.
Compound `COc1cc(OC)cc(C(=O)NC(=S)N2CCN(c3ccc(C(F)(F)F)cc3[N+](=O)[O-])CC2)c1` has an inhibition of 18.9%.
In the case of `COc1cccc(CNc2nc(NCc3cccs3)nc3ccsc23)c1`, the inhibition was 44.2% (active).
With `CCCCC(C(=O)NC(C)(C)C)N(Cc1ccccc1)C(=O)c1snc(C(N)=O)c1N` (configuration not stated) the inhibition was -2.14%.
With `CCCc1cc(=O)[nH]c2nnc(SCC(=O)Nc3nnc(SCC)s3)n12` the inhibition was 6.93%.
Work on `COc1cccc(C(O)c2nc(-c3ccc(C)c(C)c3)cs2)c1` (configuration not stated) yielded an inhibition of 2.71%.
`N#Cc1ccc(COC(=O)Cn2nnc(-c3ccccc3)n2)cc1` was tested, and the inhibition was 1.41%.
`CCN(CC)S(=O)(=O)c1ccc(N(C)Cc2ccc(C(F)(F)F)cc2)nc1` was tested, and the inhibition was 29% (active).
For `c1ccc2c(c1)CSc1sccc1C2=C1CCNCC1`, the inhibition was 99% (active).
Work on `COc1cc(OC)cc(-c2c(C#Cc3ccsc3)c3cc(-c4ccc(OC)cc4F)ccc3n2C)c1` yielded an inhibition of 8.22%.
In the case of `O=C(NCc1ccccc1)C1=C[C@@H](C2CCCCC2)C[C@@H](OCc2ccc(CO)cc2)O1`, the inhibition was 15.6%.
In the case of `O=C(COc1ncnc2ccccc12)NC(=O)NCc1ccccc1`, the inhibition was 6.01%.
Compound `CCCOCC(O)CC(CC)C(=O)NNC(=S)Nc1ccccc1` (configuration not stated) has an inhibition of -7.7%.
With `O=C(CCC1CCCCC1)Nc1cc(C(F)(F)F)ccc1N1CCOCC1` the inhibition was 10.2%.
In the case of `COc1ccc(CC(=O)NC2CCSc3ccccc32)cc1OC` (configuration not stated), the inhibition was 17.6%.
In the case of `Cc1ccc2cc(CCNC(=O)c3ccc4c(c3)OCO4)c(=O)[nH]c2c1`, the inhibition was -4.27%.
With `c1ccc(COc2ccccc2CNCc2cccnc2)cc1` the inhibition was 6.7%.
For `CN(C)c1ccc(NC(=S)N(CCc2ccccc2)C2CC(=O)N(c3c(Cl)cccc3Cl)C2=O)cc1` (configuration not stated), the inhibition was -4.62%.
With `COC(C[C@H](O)CC(=O)COCc1ccccc1)OC` the inhibition was 2.21%.
Compound `C[C@H](CO)N1C[C@H](C)[C@@H](CN(C)S(=O)(=O)c2ccc(F)cc2)OCc2cnnn2CCCC1=O` has an inhibition of -6.37%.
Work on `CN(C)C1=NC[C@H](Cc2ccccc2)N1CCc1ccc(F)cc1` yielded an inhibition of 2.48%.
With `OC(C#CCN1CCOCC1)(c1ccccc1)C1CCCCC1` (configuration not stated) the inhibition was 7.29%.
`Cc1cc(-c2ccc(S(=O)(=O)N3CCN(c4cccc(C(F)(F)F)c4)CC3)s2)on1` was tested, and the inhibition was 53.9% (active).
For `Cc1cccc(N(Cc2ccccc2)C(=O)c2cc(S(=O)(=O)N3CCOCC3)ccc2F)c1`, the inhibition was 1.23%.
`Cc1ccc(NC2=C(Cl)C(=O)OC2OC(=O)c2ccccc2C)cc1` (configuration not stated) was tested, and the inhibition was 5.07%.
Work on `CCc1noc(C)c1C(=O)Oc1ccc(N(C)S(=O)(=O)c2ccc(C)c(C)c2)cc1` yielded an inhibition of 11.9%.
For `CCOc1cc(C(=O)Nc2ccc(S(=O)(=O)Nc3cnc4ccccc4n3)cc2)cc(OCC)c1OCC`, the inhibition was 0.97%.
`O=C(C1CC1)N1N=C2CCCCC2C1(O)C(F)(F)F` (configuration not stated) showed an inhibition of 13.2%.
Compound `C/C(CC(O)(/C=N/O)c1ccccc1)=N\O` (configuration not stated) has an inhibition of -4.45%.
`CCOc1ccc(C(=O)NCC(=O)N2CCCCCCC2)cc1OCC` was tested, and the inhibition was 1.82%.
In the case of `N#CCCN(C(=S)Nc1ccc(Cl)c(Cl)c1)C1CCCCC1`, the inhibition was 24.6%.
With `CC(Sc1sc(=S)sc1SC(C)C(=O)O)C(=O)O` (configuration not stated) the inhibition was 0.68%.
In the case of `Cc1ccc(C(c2nnnn2CS(=O)(=O)c2ccc(C)cc2)N2CCC(C(N)=O)CC2)cc1` (configuration not stated), the inhibition was -9.51%.
For `COc1ccc(NC(=O)CC2C(=O)NC3CCCCC3N2C(=O)c2ccc(F)cc2)cc1` (configuration not stated), the inhibition was 23.2%.
Compound `N#C/C=C\Oc1ccc(Cl)cc1N` has an inhibition of 1.41%.
With `CCn1c(CNC(=O)c2cc(OC)c(OC)c(OC)c2)cc2cc(C)ccc21` the inhibition was 48% (active).
`CCc1ccccc1NC(=O)NCCN1CCCCC1` showed an inhibition of -5.44%.
For `Cc1cc(Br)ccc1NC(=O)c1cnc(N2CCN(c3ccccn3)CC2)c2ccccc12`, the inhibition was 27.7% (active).
`CC(=O)c1c(N2CCOCC2)nc(=S)n(Cc2ccccc2)c1C` showed an inhibition of 10%.
For `CCN(C(=O)CSc1nnnn1-c1ccc(OC)cc1)C1CCS(=O)(=O)C1` (configuration not stated), the inhibition was 12.8%.
In the case of `O=S(=O)(Nc1ccc(OC(F)(F)F)cc1)c1cccc2nonc12`, the inhibition was 3.29%.
For `Cc1nc(CN(C)C(=O)CC2C(=O)NCCN2Cc2ccc(F)cc2)cs1` (configuration not stated), the inhibition was -22.7%.
`O=C(O)CCC(=O)Nc1ccc(OCC2CCCO2)cc1` (configuration not stated) was tested, and the inhibition was -4.56%.
In the case of `COC(=O)CN(C(=S)Nc1ccc(Cl)cc1)C1CC(=O)N(c2ccc(OC)cc2)C1=O` (configuration not stated), the inhibition was 11.6%.
`COc1ccc(OC)c(C2N(c3ccccn3)C(=O)C3CCCN32)c1` (configuration not stated) showed an inhibition of 2.53%.
For `CC1C(=O)NC(=O)C1c1ccccc1` (configuration not stated), the inhibition was 5.64%.
With `COc1ccc(CCNC2=C(Cl)C(=O)N(Cc3ccccc3)C2=O)cc1OC` the inhibition was 31.8% (active).
Compound `S=C(Nc1ccc(Br)cc1)NC1CCN(Cc2ccccc2)CC1` has an inhibition of -2.81%.
`CCOC(=O)N1CCC(NC(=O)Cn2cc3c(n2)CCCCC3)CC1` was tested, and the inhibition was 0.05%.
For `COc1ccccc1CNC(=O)c1ccc(Cl)c(S(=O)(=O)N2CCCC2)c1`, the inhibition was -2.46%.
With `O=C(NC(=S)Nc1ccc(Cl)cc1Cl)C1CC1` the inhibition was 6.51%.
In the case of `CCCC(C(=O)OCCN(CC)CC)(c1ccccc1)c1ccccc1`, the inhibition was 48.8% (active).
Work on `COc1cc(CNc2ncnc3c2ncn3[C@H]2CN(Cc3cccs3)C[C@@H](CO)O2)cc(OC)c1OC` yielded an inhibition of 10.9%.
`COc1ccc(CNS(=O)(=O)c2cc(-c3cc(C)no3)ccc2C(C)C)cc1` was tested, and the inhibition was 27.2% (active).
`CN(C)c1ccc(/C=C2\NC(=S)N(Cc3ccccc3)C2=O)cc1` was tested, and the inhibition was 52.7% (active).
Compound `COc1ccc(C(CNC(=O)c2cccc(S(=O)(=O)Nc3ccc(Br)cc3)c2)N(C)C)cc1` (configuration not stated) has an inhibition of 5.55%.
`CCc1ccc(N(C(=O)c2csnn2)C(C(=O)NC2CCCCC2)c2cccnc2)cc1` (configuration not stated) was tested, and the inhibition was -0.48%.
With `Cc1nc2ccccc2cc1OCc1ccc(F)cc1` the inhibition was 47.8% (active).
In the case of `CCC(C)(C)NC(=O)CN(C(=O)CCC(=O)Nc1cc(C)ccn1)c1ccc2c(c1)OCCO2`, the inhibition was -0.46%.
With `CC1CN(c2nc(-c3ccccc3)nnc2-c2ccccc2)CC(C)O1` (configuration not stated) the inhibition was 0.03%.
Compound `Cc1cc(C)c(S(=O)(=O)N2CCCC2CNC(=O)c2ccc3c(c2)OCO3)c(C)c1` (configuration not stated) has an inhibition of 10.3%.
For `COc1ccc(CNc2ncnc3ccccc23)cc1`, the inhibition was 33.8% (active).
`O=C(CNC1CCCCC1)NCC1(c2ccccc2)CCCC1` was tested, and the inhibition was 27.1% (active).
Compound `CCS(=O)(=O)N1CCC(N2CCN(c3ccccc3)CC2)CC1` has an inhibition of 8.56%.
For `CC(C)(C)[C@H]1C=C(C(=O)NCc2ccccc2)O[C@@H](OCc2ccc(CO)cc2)C1`, the inhibition was 27% (active).
With `CCCN(CCc1ccccc1)C1CCc2c(O)cccc2C1` (configuration not stated) the inhibition was 2.43%.
With `CC(C[N+](C)(C)C)OC(N)=O` (configuration not stated) the inhibition was 74.8% (active).
With `CC(C)(C)NC(=O)NC(=O)COC(=O)CCC1CCCCC1` the inhibition was -5.64%.
Work on `COc1ccccc1NC(=O)CSc1nnc(-c2ccoc2C)n1CCc1ccccc1` yielded an inhibition of 6.68%.
`CCN(CC)S(=O)(=O)c1ccc2nc(CSc3nnnn3-c3ccc(O)cc3)[nH]c2c1` was tested, and the inhibition was 10.1%.
With `O=C(c1cc(C(=O)N2CCN(c3ccc(F)cc3)CC2)cc([N+](=O)[O-])c1)N1CCN(c2ccc(F)cc2)CC1` the inhibition was 29.5% (active).
Compound `CCC(C)C(NC(=O)C1CCC(=O)N1C(=O)OCc1ccccc1)C(=O)NC(C(=O)N1CCCC1C(N)=O)C(C)CC` (configuration not stated) has an inhibition of 5.74%.
Work on `O=C(Nc1ccc(Cl)cn1)c1cnn2cccnc12` yielded an inhibition of -6.64%.
`Cc1cc2oc3ccc(NCCC4CCCN4C)cc3c(=O)c2cc1C` (configuration not stated) gave an inhibition of 9.19%.
Work on `O=C(NCc1ccccc1)C1CCCN(c2nc3ccsc3c(=O)s2)C1` (configuration not stated) yielded an inhibition of -8.79%.
Compound `CCN(CC)C(=O)C1CCC(C)(C(=O)O)C1(C)C` (configuration not stated) has an inhibition of 8.62%.
With `CN(C)CCOC(=O)C(c1ccccc1)C1(O)CCCC1` (configuration not stated) the inhibition was 98.1% (active).
In the case of `CC(=O)Nc1ccc(NC(=O)C(C)OC(=O)C2CC(=O)N(CCc3ccccc3)C2)cc1` (configuration not stated), the inhibition was 7.46%.

From PubChem BioAssay AID624040 (The Scripps Research Institute Molecular Screening Center, 2012)
